Test results: PubChem BioAssay (NCATS)
Records with an inconclusive call do not appear. Calls of active or inactive are those of the source. Calls follow the shape of the dose curve; as a rule, active = well fitted cell-killing curve with a large enough effect; inconclusive = small, poorly fitted or top-dose-only effect, or effect the other way; inactive = flat fitted curve, though single readings scatter.

Key:
Assay in all cases: Primary qHTS to identify gynecologic anti-cancer compounds using libraries of approved drugs and bioactive compounds (AID 1345084); also: nearly all actives have a fitted effect of over 55% in size
Details in all cases: Gynecologic cancer cell panel viability, ATPlite luminescence, 48 h; series mostly up to 57.5 µM
OV90 = system: OV90
In short: (§1)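 In this quantitative HTS, cell killing is estimated from loss of ATP-dependent luciferase light. Cells see five compound concentrations over a 48 h exposure.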

PA-1 = system: PA-1
In short: as §1

SKOV3 = system: SKOV3
In short: as §1

Tov-21-G = system: Tov-21-G
In short: as §1

Tov112D = system: Tov112D
In short: as §1
% is scaled to controls: 0 for no effect and ±100 for the full control effect.

C=C1CC[C@@]2(OC1)O[C@H]1CC3[C@@H]4CC=C5C[C@H](O[C@H]6OC[C@@H](O)C(O)[C@@H]6O[C@@H]6O[C@@H](C)[C@H](O)[C@@H](O[C@@H]7O[C@H](CO)[C@@H](O)[C@H](O)[C@H]7O)[C@H]6O)C[C@@H](O)[C@]5(C)C4CC[C@]3(C)[C@H]1[C@@H]2C (stereo not given in full)
inactive: activity change, negative = cytotoxicity (OV90) 6.02% [at 11.6 µM] | activity change, negative = cytotoxicity (PA-1) 3.82% [at 11.6 µM] | activity change, negative = cytotoxicity (SKOV3) 0.203% [at 11.6 µM] | activity change, negative = cytotoxicity (Tov-21-G) 7.35% [at 11.6 µM] | activity change, negative = cytotoxicity (Tov112D) 1.29% [at 11.6 µM]

CCC(C)/C=C(C)/C=C/C1=CC2=C(Cl)C(=O)C(C)(OC(C)=O)C(=O)C2=CN1C(CC(=O)O)C(=O)O (stereo not given)
inactive: Potency (OV90) | Potency (PA-1) | Potency (SKOV3) | Potency (Tov-21-G) | Potency (Tov112D)

COc1cncc(C#Cc2ccccn2)c1
inactive: Potency (OV90) | Potency (PA-1) | Potency (SKOV3) | Potency (Tov-21-G) | Potency (Tov112D)

Nc1ncnc2c1c(COc1cccc(Cl)c1)nn2C1CCOCC1
inactive: Potency (OV90) | Potency (PA-1) | Potency (SKOV3) | Potency (Tov-21-G) | Potency (Tov112D)

CC(=O)OC[C@@]12C(=O)C[C@@H](C)[C@]3(C[C@@H](c4ccoc4)OC3=O)[C@H]1CC[C@H](OC(C)=O)[C@]21CO1
inactive: Potency (OV90) | Potency (PA-1) | Potency (SKOV3) | Potency (Tov-21-G) | Potency (Tov112D)

O=C(O)Cc1cn([C@@H]2OC[C@@H](O[C@@H]3O[C@H](CO)[C@@H](O)[C@H](O)[C@H]3O)[C@H](O)[C@H]2O[C@@H]2O[C@H](CO)[C@@H](O)[C@H](O)[C@H]2O)c2ccccc12
inactive: Potency (OV90) | Potency (PA-1) | Potency (SKOV3) | Potency (Tov-21-G) | Potency (Tov112D)
